# In PubChem BioAssay (NCATS):
# Several values for one entry are separate records, joined by “and”; a condition that tells them apart may be missing. Equal values may be shown once. Inconclusive results are not listed. Activity calls are given as the source filed them. The call rests on the fitted dose curve; in most records, active means well fitted cell-killing curve with a large enough effect; inconclusive means small, poorly fitted or top-dose-only effect; inactive means no such curve, though single readings can be large or run the other way.
# Test: qHTS of pediatric cancer cell lines to identify multiple opportunities for drug repurposing: Confirmatory screen for TC32 cells (AID 1347118);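 further: cells exposed to compound for 48 h before the read; nearly all actives have a fitted effect of over 65% in size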
# Settings: TC32 Ewing sarcoma cells viability qHTS; series mostly up to 45.9 µM
# Description: Drug repurposing or repositioning has been offered as a strategy for drug development in oncology programs. This approach has special potential for childhood cancers and other rare or orphan diseases, where the expected return on new drug development has been a disincentive to pharmaceuticals.
# In this project we exploit the poly-pharmacology of drugs to discover new indications via phenotypic screening of a panel of 19 well-characterized cell lines derived from solid tumors seen in children and adolescents. The goal is to identify approved drugs with previously unrecognized anticancer properties that has the potential to reveal new mechanisms and biological processes involved in carcinogenesis or drug resistance. We employed a titration-based paradigm (quantitative high-throughput screening or qHTS), where all compounds were tested at multiple concentrations for their effect on cell viability. Concentration-response curves (CRCs) were derived directly from the primary screen, and both potency and efficacy values were used to identify compounds with robust bioactivity profiles. We screened the NIH Chemical Genomics Center (NCGC) Pharmaceutical Collection (NPC) and Mechanism Interrogation Plate (MIPE) small molecule collections of approved and investigational compounds against these cell lines; and measured metabolically active cells after 48 hours of compound treatment as a proxy for cell viability.
# Assay Submitter: Nathalia J. Martinez, National Center for Advancing Translational Sciences, National Institutes of Health, Rockville, MD, USA; email: natalia.martinez@nih.gov
# [1] Shen, M et al. Quantitative high-throughput phenotypic screening of pediatric cancer cell lines identifies multiple opportunities for drug repurposing. Oncotarget 2017 Dec 19;9(4):4758-4772. PMID 29435139.
# The cells were obtained from University of North Carolina (UNC), Pediatric Preclinical Testing Program (PPT), and Coriell Institute (CI).
# qHTS cell viability assay:
# Cells were assayed in growth media at a density of 500-1,000 cells/well. Five microliters of cells were dispensed into 1,536-well, white, solid-bottom, TC-treated plates (Greiner Bio One) using a multidrop dispenser and incubated at 37 degrees C, 5% CO2, under a humidified atmosphere for 5 hours. Twenty-three nanoliters of compounds and controls (neutral control DMSO or positive control bortezomib at final concentration of 2.3 uM) were subsequently transferred by Kalypsys pintool. For primary screens, the MIPE collection was tested at 11-point dilutions (final concentrations range from 0.78 nM to 46 µM) and the NPC collection at 8-point dilutions (final concentrations range from 0.59 nM to 46 µM). Compounds tested in follow-up screens were assayed at 11-point dilutions. Cells were incubated for 48 hours, followed by addition of 3 uL of CellTiter-Glo (Promega). After a 15min incubation at room temperature, samples were analyzed for luminescence intensity using a ViewLux High-throughput CCD imager equipped with clear filters.
# Potency means the concentration at half of the fitted maximal effect.
row,Structure (SMILES),Potency
1,Cc1ccc([N+](=O)[O-])[c]2c1[O][Hg]2,0.261 µM (active)
2,COc1ccc(C(=O)N2CCCC2=O)cc1,14.7 µM (active)
3,CN1[C@@H]2CC[C@H]1CC(OC(=O)c1cc(Cl)cc(Cl)c1)C2 (some centres not stated),inactive
4,CN(C)C(=S)SSC(=S)N(C)C,1.04 µM (active)
5,COC(=O)C1=CCCN(C)C1,10.4 µM (active)
6,C[C@@H]1O[C@@H](O[C@@H]2C=C3CC[C@@H]4[C@H](CC[C@]5(C)[C@@H](c6ccc(=O)oc6)CC[C@]45O)[C@@]3(C)CC2)[C@H](O)[C@H](O)[C@H]1O,0.0233 µM (active)
7,C[C@@H]1C[C@@H]([C@H](O)CC2CC(=O)NC(=O)C2)C(=O)[C@@H](C)C1,465 nM (active) and 522 nM (active)
8,CCCCCCCCCCCC[N+](C)(C)CCOc1ccccc1,7.37 µM (active)
9,CC1Sc2c(C(=O)O)c(=O)c3cc(F)c(N4CCNCC4)cc3n21 (configuration not stated),18.5 µM (active)
10,CC[n+]1c(-c2ccccc2)c2cc(N)ccc2c2ccc(N)cc21,1.17 µM (active)
11,COc1ccc2c(C(=O)c3ccc(Cl)cc3)c(C)n(CC(=O)O)c2c1,16.5 µM (active)
12,CCCCCCCCC(=O)NCc1ccc(O)c(OC)c1,5.22 µM (active)
